ALOX12 inh – Primary qHTS assay for inhibitors of human arachidonate 12S-lipoxygenase (ALOX12): Round 2; Potency, µM (highest dose often 108 µM), for inactives: at the highest dose activity change, negative = inhibition, actives largely listed as inhibitors; purified 12hLO, xylenol orange hydroperoxide absorbance; 1.1% of 580,000 active; Polyunsaturated fatty acid lipoxygenase ALOX12 (Homo sapiens), P18054; further: on the % scale 0 is the no-effect control and ±100 the full control effect
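Purified human 12hLO (150 nM final) in 25 mM Hepes, 0.01% Triton X-100, pH 7.0 was preincubated 15 min at room temperature with compound. Then 40 uM arachidonic acid was added, 30 min. Hydroperoxide was read by Fe-XO absorbance ratio 573/405 nm.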
Sfp PPTase inh – qHTS Assay for Inhibitors of Bacillus subtilis Sfp phosphopantetheinyl transferase (PPTase) | AID 1490, 2009 | Potency, µM, inactives show largest response in the series, negative = inhibition, actives largely listed as inhibitors | 4'-phosphopantetheinyl transferase ffp (Bacillus subtilis), Q9F4F7 | 3.5% of 310,000 active | Biochemical Sfp PPTase activity, qHTS;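 further: the enzyme is Sfp with the accession as filed and its product quenches rhodamine fluorescence; 0% = enzyme reaction without inhibitor and -100% = no enzyme wells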
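Fluorescence-quenching assay: 15 nM Sfp-PPTase preincubated 15 min at room temperature with compound, then 5 uM rhodamine-CoA and 12.5 uM BHQ-2-labelled YbbR peptide added. Fluorescence (ex 525/em 598 nm) read at start and after 30 min; difference gives rate.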
BAZ2B inh – qHTS Assay for Inhibitors of BAZ2B | AlphaScreen BAZ2B-H3K14Ac peptide displacement | AID 504333, 2011 | 4.4% of 360,000 active | Bromodomain adjacent to zinc finger domain protein 2B (Homo sapiens), Q9UIF8 | Potency, µM (top dose mostly 114 µM), for inactives: at the top dose activity change, negative = inhibition, usual class: inhibitors; further: on the % scale 0 is the no-effect control and ±100 the full control effect; nearly all actives have a fitted effect of over 60% in size
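AlphaScreen displacement: compounds (up to 110uM) incubated 30 min at room temperature with a preformed 50 nM BAZ2B/50 nM biotinylated H3K14Ac peptide complex in PBS pH 7.4 with Tween-20. Donor and acceptor beads at 10 ug/mL final added, 20 min light-protected before reading.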
G9a block – qHTS Assay for Inhibitors of Histone Lysine Methyltransferase G9a; Histone-lysine N-methyltransferase EHMT2 (Homo sapiens), Q96KQ7; G9a H3K9 monomethylation, AlphaScreen, 2 h; Potency, µM (highest dose often 102 µM), for inactives: at the top dose activity, negative = inhibition, most hits filed as inhibitors; 8.8% of 350,000 active; AID 504332, 2011; further: on the % scale 0 is the no-effect control and ±100 the full control effect; nearly all actives have a fitted effect of over 75% in size
Target sequence (Q96KQ7 913-1193 limits assumed): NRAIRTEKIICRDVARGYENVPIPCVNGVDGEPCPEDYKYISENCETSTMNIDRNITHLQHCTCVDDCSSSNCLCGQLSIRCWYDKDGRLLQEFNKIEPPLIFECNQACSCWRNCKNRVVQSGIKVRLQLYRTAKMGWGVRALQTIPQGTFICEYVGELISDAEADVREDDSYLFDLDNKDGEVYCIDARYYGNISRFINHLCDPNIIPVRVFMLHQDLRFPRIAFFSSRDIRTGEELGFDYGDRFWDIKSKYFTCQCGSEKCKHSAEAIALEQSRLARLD
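Step 1: enzyme (final 20 nM) with compound, 15 min RT. Step 2: substrate peptide 500 nM and SAM 20 uM, 2 h RT. Step 3: anti-H3K9me1 antibody and AlphaScreen beads, 10 min, then plate read.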
JMJD2A Tudor inh – qHTS Assay for Inhibitors of JMJD2A-Tudor Domain; AlphaScreen JMJD2A-Tudor / H3K4me3 peptide binding; Potency, µM (titrated, usually from 114 µM), for inactives: at the top dose activity change, negative = inhibition, actives largely listed as inhibitors; 4.4% of 390,000 active; AID 504339, 2011; further: on the % scale 0 is the no-effect control and ±100 the full control effect; nearly all actives have a fitted effect of over 50% in size
HP1b chromo inh – HTS for Inhibitors of HP1-beta Chromodomain Interactions with Methylated Histone Tails | 0.56% of 390,000 active | Chromobox protein homolog 1 (Homo sapiens), P83916 | Potency, µM (top dose mostly 114 µM), for inactives: at the top dose activity change, negative = inhibition, actives largely listed as inhibitors | AlphaScreen HP1-beta / biotin-H3K9me3 peptide binding; further: nearly all actives have a fitted effect of over 70% in size
Target sequence (P83916 whole entry, looked up): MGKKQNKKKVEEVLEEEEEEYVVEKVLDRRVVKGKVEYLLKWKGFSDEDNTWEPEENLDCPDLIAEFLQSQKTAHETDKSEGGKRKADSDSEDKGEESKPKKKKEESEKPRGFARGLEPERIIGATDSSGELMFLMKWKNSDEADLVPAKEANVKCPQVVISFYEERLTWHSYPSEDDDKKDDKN
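Compound inhibition of the preformed complex between 50 nM HP1-beta and 50 nM biotinylated H3K9me3 peptide was read by AlphaScreen. Buffer was PBS pH 7.4 with 0.01% Tween-20. Incubations ran 30 min at room temperature, with 10 ug/mL donor/acceptor beads.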
* marks the source's active call; other numbers are inactive results; i = inactive; ? = inconclusive; · = no result shown; ! = not confirmed by another sample; [ ] = another dose, or the depositor's remark. The list is not random: actives were taken first. Their share in the collection is about 8.7%. The call rests on the fitted dose curve; in most records, active means well fitted curve in the direction sought with a large enough effect; inconclusive means small, poorly fitted or top-dose-only effect, or another doubt; inactive means no such curve, though single readings can be large; an effect the other way counts as inactive or inconclusive. Potency means the concentration at half of the fitted maximal effect.

SMILES	ALOX12 inh	Sfp PPTase inh	BAZ2B inh	G9a block	JMJD2A Tudor inh	HP1b chromo inh
Cc1cccc2sc(NNC(=O)c3ccc(S(=O)(=O)N4CC(C)CC(C)C4)cc3)nc12 (stereo unspecified)	?	?	8.9µM*	50µM*	22µM*	-16%
CC(C)(C)c1cc(C[C@H]2CNCC[C@H]2CC(=O)N2CCC(Cc3ccccc3)CC2)no1	24%	·	·	·	·	·
N#CCSc1ccsc1C(=O)Nc1ccc(F)cc1	?	?	4%	7.9µM*	-8%	?
C=CCN(c1ccccc1OC)S(=O)(=O)c1ccc(Cl)c(C(=O)Nc2ccc(N3CCOCC3)cc2)c1	-18%	6%	?	25µM*	-31%	4%
CCn1c(CN2CCN(c3ccccc3)CC2)nc2c1c(=O)n(C)c(=O)n2C	12%	·	·	·	·	·
CCOc1ccccc1NC(=O)COC(=O)CN(C)S(=O)(=O)c1ccc(C)cc1	1%	8%	-21%	-4%[59 µM]	89µM*	7%
O=S(=O)(c1ccc(F)cc1)c1nc(-c2ccco2)oc1Nc1ccc(F)cc1	?	-2%	?	50µM*	-28%	7%
O=c1cc(-c2ccccc2O)oc2cc(O)ccc12	·	-4%	·	·	·	·
CSCC[C@@H](C(=O)Nc1cccc(F)c1)N1Cc2ccccc2C1=O	-2%	·	-34%	18µM*	-24%	26%
COc1cccc(Cn2c(=O)c(-c3cn(C)c4ccccc34)nc3cnc(OC)nc32)c1	40µM*	5%	·	-4%[0.501 µM]	·	·
CCN(c1ccccc1)S(=O)(=O)c1ccc(Cl)c(NC(=O)CN2CCCCCC2)c1	-23%	56µM*	50µM*	-109%[59 µM]	0.71µM*	22µM*
NCCC(=O)N1c2ccccc2Sc2ccc(Cl)cc21	-12%	-4%	-23%	8%	-13%	35%
COc1ccc(-c2sc3ccccc3c2-c2ccc(OCCN3CCCCC3)cc2)cc1	-14%	·	·	·	45µM*	-15%
CCCn1c(SCC(=O)NCCc2ccccc2)nnc1-c1cccnc1	0%	-1%	15%	22%	14%	-2%
Cc1cccc(C)c1NC(=O)c1sccc1SCc1cccc(C(F)(F)F)c1	0%	12%	10%	?	1%	75%
CCCC(=O)N(c1ccc2oc(=O)sc2c1)S(=O)(=O)c1ccccc1	0%	14µM*	-2%	-32%[12.7 µM]	-7%	27%
O=C(Nc1ccc(S(=O)(=O)N2CCCC2)cc1)c1cncc(Br)c1	-16%	·	8%	-2%[59 µM]	-17%	24%
Cc1cc(C)cc(Nc2nc3ccccc3nc2NS(=O)(=O)c2ccc(F)cc2)c1	20%	·	·	·	·	·
Cc1ccc(-c2nnn(CC(=O)N(CCO)C(C(=O)NC3CCCCC3)c3ccncc3)n2)o1 (stereo unspecified)	1%	2%	-11%	45µM*	-12%[11.4 µM]	?
O=S(=O)(c1cccs1)N1CCN(c2ccccc2)CC1	1%	2%	0%	12%	-7%	2%
CCOC(=O)c1ccc(Nc2cc(C)nc3ccccc23)cc1	-7%	·	·	·	·	·
CC1CCC/C(=N/NC(=O)c2ccccc2-n2cccc2)C1 (stereo unspecified)	1%	23%	-7%	1%[59 µM]	-28%	6%
CCCn1nnnc1NCc1ccc(N2CCCC2)cc1	?	1%	-3%	3.5µM*	-32%	12%
O=C(Nc1cccc(-c2ccc(N3CCOCC3)nn2)c1)Nc1ccccc1Cl	-13%	·	·	·	·	·
CCN1C(=NCC(C)C)N[C@@H](c2cccc(F)c2)C(C(=O)OC)=C1C	?	1%	?	40µM*!	?	46%
SMILES	ALOX12 inh	Sfp PPTase inh	BAZ2B inh	G9a block	JMJD2A Tudor inh	HP1b chromo inh
CC(C)Oc1ccc(/C(O)=C2/C(=O)C(=O)N(CCCn3ccnc3)C2c2cccnc2)cc1 (stereo unspecified)	0%	7%	13%	40µM*	-8%	18%
CCN1C(=S)N[C@@H](c2ccccc2)C(C(=O)OC)=C1C	-28%	11%	-36%	3%[12.7 µM]	-21%	36%
CN(C)C[C@@H]1CN(Cc2ccccn2)C[C@H]1NS(=O)(=O)c1cccc(F)c1	96%	·	·	·	·	·
COc1ccc(CN2CC3(CCN(C(=O)Nc4cccc(Cl)c4)CC3)C2=O)cc1	-5%	·	·	·	·	·
Cc1ccc(OCC(=O)c2cc(C)n(C)c2C)c([N+](=O)[O-])n1	-8%	?	56µM*	?	-29%	1%
CCOC(=O)N(C)CC(=O)NC1CCCC1	16%	·	·	·	·	·
O=c1[nH]c(C2CCCN(Cc3cccc(-c4ccsc4)c3)C2)nc2ccc(F)cc12 (stereo unspecified)	25µM*!	·	·	·	·	·
CC(N)(C(=O)O)c1ccc(C(=O)O)cc1 (stereo unspecified)	6%	56µM*	·	17%[12.7 µM]	·	·
Cc1cccc(NC(=O)c2ccccc2NC(=O)C2CCCCC2)c1C	-7%	28µM*	50µM*	15%[0.501 µM]	-13%	0%
S=c1[nH]cc(Cc2ccccc2)s1	7.9µM*	?	-32%	1.8µM*	4µM*	?
CN(C)c1ccc(CN2CC(Oc3ccc4c(c3)OCO4)C2)cc1	0%[6.33 µM]	·	·	·	·	·
O=C1C2C3CCC(C3)C2C(=O)N1Cc1ccco1 (stereo unspecified)	-16%	-6%	-16%	-3%[59 µM]	-10%	43%
COc1ccc(-c2[nH]ncc2N=Nc2cc(C)cc(C)c2)cc1	-6%	16%	?	?	-20%[11.4 µM]	-17%
